These results are taken from PubChem BioAssay AID504847 (National Center for Advancing Translational Sciences (NCATS), 2011).

Values joined by “and” are separate entries in the source; they are usually repeats but may differ in a detail not shown here. Equal entries are not always repeated. Out of some 400,000 compounds screened, about 3,700 (0.93%) were called active. About 3% were inconclusive and are not listed. This is one part of a sample in which actives are shown more often than they occur. The call rests on the fitted dose curve; in most records, active means well fitted inhibition curve with a large enough effect; inconclusive means small, poorly fitted or top-dose-only effect, or another doubt; inactive means no such curve, though single readings can be large or run the other way.
On the % scale 0 is the no-effect control and ±100 the full control effect; potency means the concentration at half of the fitted maximal effect.

The target in the test is Vitamin D3 receptor (Homo sapiens) (UniProt P11473). The test can be described thus: Inhibitors of the vitamin D receptor (VDR): qHTS. The settings on record: VDR-SRC2-3 peptide fluorescence polarization, 2 h; max response, negative = inhibition: active compounds read low. From the text: The vitamin D receptor (VDR) is a ligand-activated transcription factor and is partially responsible for the regulation of the endocrine system. This includes the transcriptional regulation of genes involved in the production of the parathyroid hormone (PTH) and the regulation of the blood calcium level. High levels of PHT can cause hypercalcemia in the case of primary and tertiary hyperparathyroidism. The VDR-mediated gene regulation, activated by its ligand 1,25-dihydroxyvitamin D3 (1,25-(OH)2D3), is governed by the recruitment of coactivators. Our hypothesis is that small molecules, with the ability to inhibit the interaction between VDR and certain coactivators, are able to selectively modulate VDR-mediated transcription. Our long term objective is the application these VDR-coactivator inhibitors to study the role of VDR-coactivator binding for specific VDR regulated genes. Ultimately, these molecules can be developed into new treatments for hypercalcemic hyperparathyroidism. No small molecule or non-peptide inhibitors are known for the VDR-coactivator interaction.
Vitamin D3 receptor (Homo sapiens), sequence (P11473 whole entry, looked up): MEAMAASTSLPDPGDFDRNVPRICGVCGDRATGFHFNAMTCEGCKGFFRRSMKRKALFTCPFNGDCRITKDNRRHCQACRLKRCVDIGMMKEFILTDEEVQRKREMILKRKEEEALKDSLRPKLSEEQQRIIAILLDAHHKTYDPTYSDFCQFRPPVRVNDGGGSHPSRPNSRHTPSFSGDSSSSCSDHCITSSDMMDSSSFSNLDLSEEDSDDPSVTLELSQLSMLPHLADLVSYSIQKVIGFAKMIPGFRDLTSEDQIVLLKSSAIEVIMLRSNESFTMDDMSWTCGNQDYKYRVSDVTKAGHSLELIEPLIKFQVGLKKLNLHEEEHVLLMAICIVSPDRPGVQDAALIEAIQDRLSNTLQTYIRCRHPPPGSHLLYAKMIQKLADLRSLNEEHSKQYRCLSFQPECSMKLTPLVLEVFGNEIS
In a collaboration between the University of Wisconsin, Milwaukee and the NIH Chemical Genomics Center (NCGC) a HTS-compatible enzymatic assay was developed. The assay uses fluorescence polarization as its read-out to measure the inhibition between VDR and coregulator peptide SRC2-3 exerted by small molecules. This assay was used to screen the NIH Molecular Libraries Small Molecule Repository (MLSMR).
NIH Chemical Genomics Center [NCGC]
NIH Molecular Libraries Probe Centers Network [MLPCN]
Assay Submitter (PI): Alexander Arnold, University of Wilwaukee
Both solutions are kept at 4 deg C and protected from light and dispensed using a Kalypsys dispenser. Then 23nl of compounds and controls are added with Kalypsys pintool. […] Plate is centrifuged at 1000 RPM for 15 seconds to remove any residual bubbles. The plate is then incubate at ambient room temperature for 2 hours.
(Quantitative high-throughput screening tests each substance at several concentrations.)
As to `Nc1ccc(-c2ccc(N)c(N)c2)cc1N`, the max response, negative = inhibition was 7.8% (inactive).

`C=CCN(CC=C)C(=O)Nc1ccc(OCC)cc1`: the max response, negative = inhibition is -2.13% (inactive).

On to `C/C(=C\C=C/[C@@H](C)C(=O)O)[C@H]1CN[C@H](C(=O)O)[C@@H]1CC(=O)O`, for which the max response, negative = inhibition was -9.05% (inactive). On to `CCCCCCCCc1[se]c2ccccc2c1Br`, for which the max response, negative = inhibition is 0.449% (inactive).

As to `CCN1C[C@]2(C)CC[C@H](O)[C@@]34[C@@H]5CC6[C@@H](OC)C[C@@](O)([C@@H]5[C@@H]6O)[C@H](C[C@@H]23)[C@H]14`, the max response, negative = inhibition was 0.208% (inactive). In the case of `C=CCSSCC=C`, the Potency is 20 µM (active).

With `Cc1nnc(NC(=O)c2cccn(Cc3cccc(F)c3)c2=O)s1`, the max response, negative = inhibition is 12.7% (inactive).

On to `O=C(O)CCn1cc(C=C2C(=O)NC(=S)NC2=O)c(-c2cccc(Br)c2)n1`, for which the Potency was 25.1 µM (active). Consider `CCC(=O)c1ccc(OCC(=O)N2CCN(CC(=O)Nc3ccc(C)cc3)CC2)cc1`, for which the max response, negative = inhibition was 0.567% (inactive).

Turning to `Cc1cccc(Cn2cccc(C(=O)Nc3ccc4c(c3)OCCO4)c2=O)c1`, the max response, negative = inhibition is 10.5% (inactive). `O=C1CCc2cccc3c2N1CC3`: the max response, negative = inhibition was -0.897% (inactive). Same read-out and setting: with `c1csc(CN2CCCC3(CCNCC3)C2)n1` the figure was -8.79% (inactive).

Turning to `COC([CH2][Hg])CNC(=O)c1ccccc1OCC(=O)O` (stereo unspecified), the Potency is 5.62 µM (active). Turning to `CC(C)(O)c1[se]c2ccccc2c1I`, the max response, negative = inhibition was -15.8% (inactive). As to `CC(=O)NBr`, the max response, negative = inhibition was -2.36% (inactive). Regarding `CN[C@@H]1C[C@H]2O[C@@](C)([C@@H]1OC)n1c3ccccc3c3c4c(c5c6ccccc6n2c5c31)C(=O)NC4`, the max response, negative = inhibition is 1.57% (inactive) and -1.64% (inactive). For `C=CCN1C(=O)NC(=O)/C(=C/c2ccc(OCC(=O)Nc3ccc(C)cc3)cc2)C1=O`, the Potency was 70.8 µM (active). With `COc1cc(Cn2c(N)c(C(=O)NCc3ccco3)c3nc4ccccc4nc32)cc(OC)c1OC`, the Potency was 79.4 µM (active). Consider `COc1ccc(C2Oc3c(I)c(OC)cc(OC)c3CC2O)cc1OC` (stereo unspecified), for which the max response, negative = inhibition is -4.29% (inactive). Take `Cc1ccc(-n2c(/C=C/c3cccc(C(F)(F)F)c3)nc3ccccc3c2=O)cc1`: the max response, negative = inhibition is 9.47% (inactive).

On to `C[C@]12CC[C@H](O)C[C@@H]1CC[C@H]1[C@H]2CC[C@]2(C)C(=O)CC[C@@H]12`, for which the max response, negative = inhibition is -9.44% (inactive) and 0.624% (inactive) and 3.94% (inactive).

`COc1ccc2c3c1OC1CC(O)C=C[C@@]31CCN(C)C2` (stereo partly specified): the max response, negative = inhibition was -3.65% (inactive).

With `C[C@@]12CCC3C(CC[C@@H]4CC(O)CC[C@@]34C)C1CCC2O` (stereo partly specified), the max response, negative = inhibition was -4.26% (inactive). Regarding `Cc1cc(C=C2C(=O)NC(=O)NC2=O)c(C)n1-c1ccncc1`, the max response, negative = inhibition was -27.9% (inactive). `C[C@]12O[C@H](C[C@@]1(O)C(=O)O)n1c3ccccc3c3c4c(c5c6ccccc6n2c5c31)CNC4=O`: the max response, negative = inhibition is 0.321% (inactive).

Take `C=CCN1CCC23c4c5ccc(O)c4O[C@H]2C(=O)CC[C@@]3(O)C1C5` (stereo partly specified): the max response, negative = inhibition was -0.103% (inactive) and 4.39% (inactive). On the same count and under the same terms, for `O=P1(Oc2ccccc2)CC(O)C(O)C(COCc2ccccc2)O1` (stereo unspecified) the value was -0.629% (inactive); for `CCOC(=O)c1ncn2c1[C@@H]1CCCN1C(=O)c1cc(OC)ccc1-2`, -6.26% (inactive). Regarding `CC[C@@H]1CN2CC[C@@H]1C[C@H]2[C@H](O)c1ccnc2ccc(OC)cc12`, the max response, negative = inhibition is 3.71% (inactive). `Fc1ccc(C(OCCN2CCN(C/C=C\c3ccccc3)CC2)c2ccc(F)cc2)cc1`: the max response, negative = inhibition is -15.8% (inactive). `CC(C)(Cc1c[nH]c2ccc(Cl)cc12)NCCOc1ccccc1OCC1CC1`: the max response, negative = inhibition is -1.04% (inactive) and 2.67% (inactive). With `CC(=O)OC1C2CCC3C1(CC(O)[C@@]1(O)[C@@H](CC(O)C1(C)C)[C@]3(C)O)C[C@@]2(C)O` (stereo partly specified), the max response, negative = inhibition is 0.185% (inactive).

Consider `CNC(C)[C@@H](O)c1ccccc1` (stereo partly specified), for which the max response, negative = inhibition was 2.28% (inactive). `C1CC[C@H]([C@@]23C[C@H](C[C@H]4CCCN[C@H]42)[C@@H]2CCCCN2C3)NC1`: the max response, negative = inhibition is 1.42% (inactive). Turning to `CCN1C[C@@]2(COC)CC[C@H](OC)[C@]34[C@@H]1[C@]1(OCO[C@@]15C[C@@H](OC)C1C[C@H]3[C@H]5[C@@H]1OC)[C@H](O)[C@@H]24`, the max response, negative = inhibition was 1.56% (inactive). As to `Cc1cccc([C@H](C)c2cnc[nH]2)c1C`, the max response, negative = inhibition is 7.28% (inactive). On to `C[C@@H]1C[C@@H]2O[C@H]2/C=C\C=C\C(=O)Cc2c(Cl)c(O)cc(O)c2C(=O)O1`, for which the max response, negative = inhibition was -4.25% (inactive). As for `CO[C@@H]1C[C@@H](C[C@H]2CC[C@H](C)[C@@H]([C@@H](C)C(=O)O)O2)O[C@]2(O[C@](C)([C@H]3CC[C@@](C)(C4OC([C@H]5O[C@@](O)(CO)[C@H](C)C[C@@H]5C)C[C@@H]4C)O3)C[C@H]2C)[C@@H]1C` (stereo partly specified), the max response, negative = inhibition is 10.2% (inactive). For the molecule `c1ccc2c(c1)[I+]c1ccccc1-2`, the max response, negative = inhibition was -6.32% (inactive). For the molecule `COc1ccccc1-c1[se]c2ccccc2c1I`, the max response, negative = inhibition is -10.1% (inactive). On to `Clc1ccc([C@@H]2C[C@H]3CC[C@@H]2N3)cn1`, for which the max response, negative = inhibition was 3.4% (inactive). With `CCC1(c2ccccc2)C(=O)NC(=O)N(C)C1=O` (stereo unspecified), the max response, negative = inhibition is 3.76% (inactive). With `Cc1ccnc(-n2c(C)cc(/C=C3\C(=O)NC(=S)N(C)C3=O)c2C)c1`, the Potency was 39.8 µM (active).

Regarding `Cc1ccc(NC(=O)N(Cc2ccc3c(c2)OCO3)C2CCN(Cc3ccccc3)CC2)cc1F`, the max response, negative = inhibition was 4.08% (inactive). For the molecule `CC[N+](C)(CC)CCC[n+]1c(-c2ccccc2)c2cc(N)ccc2c2ccc(N)cc21`, the Potency was 8.91 µM (active). On to `C=CCN1CCC2(C)c3cc(O)ccc3CC1[C@@H]2C` (stereo partly specified), for which the max response, negative = inhibition was 1.58% (inactive).
